Assay outcomes: PubChem BioAssay, Broad Institute
AF4-AF9 inh = inhibitors of AF4 peptide binding to AF9, primary screen, biochemical, AlphaScreen, biotin-AF4 peptide, FLAG-AF9, single point; Protein AF-9 (Homo sapiens), P42568; inhibition, % at 10 µM; actives 0.47% (n = 350,000); AID 651704, 2012;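 active = every replicate reaching a set inhibition limit, whatever the replicate mean, cut at about 25% in these data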;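 note: 0% = plate neutral control median and 100% = total signal loss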
Target sequence (P42568 whole entry, looked up): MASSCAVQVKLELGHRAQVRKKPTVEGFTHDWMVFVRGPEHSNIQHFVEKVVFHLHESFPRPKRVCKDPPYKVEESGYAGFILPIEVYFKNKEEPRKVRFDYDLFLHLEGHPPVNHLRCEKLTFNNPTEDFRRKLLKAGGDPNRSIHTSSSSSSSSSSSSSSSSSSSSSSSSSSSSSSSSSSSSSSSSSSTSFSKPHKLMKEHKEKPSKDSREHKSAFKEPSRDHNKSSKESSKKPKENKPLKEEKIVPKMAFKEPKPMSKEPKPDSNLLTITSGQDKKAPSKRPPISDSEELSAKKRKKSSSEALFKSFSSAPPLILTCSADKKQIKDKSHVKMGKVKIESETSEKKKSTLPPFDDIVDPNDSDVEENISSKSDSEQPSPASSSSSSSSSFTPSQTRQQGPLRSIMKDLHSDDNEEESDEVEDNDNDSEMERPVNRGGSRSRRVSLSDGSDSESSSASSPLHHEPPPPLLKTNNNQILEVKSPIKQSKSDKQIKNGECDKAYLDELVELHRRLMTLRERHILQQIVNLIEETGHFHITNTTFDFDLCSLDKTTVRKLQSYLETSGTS
miR122 inh = miR-122 Renilla sensor signal increase in Huh7, primary screen, miR-122 inhibitor project, cell-based, single point, plate reader. Huh7 miR-122 Renilla luciferase sensor, 48 h; neutral wells = 0, positive control = 100. activation (reporter increase), % at 12.5 µM. actives 0.3% (n = 340,000);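 active = mean replicate activation score at least 90 and every replicate individually at or above 90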;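 note: higher luciferase means less miR-122 activity so hits act as miR-122 inhibitors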
RAD52 anneal inh = RAD52 DNA annealing inhibitors, primary screen, biochemical, FRET, single point, set 2; inhibition, % at 18.7 µM; DNA repair protein RAD52 homolog (Homo sapiens), P43351; recombinant RAD52 DNA annealing, FRET fluorescence; AID 651710, 2012; actives 0.46% (n = 360,000);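 active = every replicate showing at least 50% inhibition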
NSD2 HMT inh = NSD2 histone methyltransferase inhibitors, primary screen, biochemical, AlphaScreen, single concentration, set 2; Histone-lysine N-methyltransferase NSD2 (Homo sapiens), O96028; NSD2 peptide methylation, 120 min; inhibition, % at 12.5 µM; actives 0.54% (n = 310,000); in the data active = inhibition above about 50%
Casp6 inh = human caspase-6 inhibitors, primary screen, biochemical, VEID-R110 fluorescence, single point, set 2. P55212. purified caspase-6, Z-VEID-R110 cleavage fluorescence. inhibition, % at 12.5 µM. actives 0.53% (n = 350,000). AID 686996, 2013;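 active = mean inhibition across replicates at least about 35%, with every replicate also reaching that limit, limit read from the data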;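 note: 0% = median of neutral control wells and 100% = no fluorescence left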
* hit, by the source's call; · = no result given; [ ] = remark or other dose. Most compounds without a hit are left out; they make up all but 1.5% or so of the library.

SMILES	AF4-AF9 inh	miR122 inh	RAD52 anneal inh	NSD2 HMT inh	Casp6 inh
COC(=O)CC1OCC=C2CN3CCC45C6=CC(=O)C(=O)C([N+](=O)[O-])=C6NC4C1C2CC35 (configuration not stated)	5	-3	34	·	69*
Cc1c(NC(=O)NC2CCCCC2)cccc1[N+](=O)[O-]	-2	157*	5	-2	-4
O=C(NC[C@@H]1CC[C@H]2[C@H](CN2S(=O)(=O)c2ccccc2[N+](=O)[O-])O1)Nc1ccccc1	3	·	-22	·	4
O=C(NC1CCCCC1)N[C@H]1CC[C@H](CCNS(=O)(=O)c2ccccc2)O[C@@H]1CO	2	·	17	·	0
O=C1NC[C@@H](CCCCN2CCN(CCc3ccc(O)cc3)C(=O)C2=O)N(CCc2ccc(O)cc2)C1=O	-3	·	-9	·	40*
CN1c2ccc(Br)cc2[C@H]2[C@H](CCN2C(=O)C2CCCC2)[C@H]1CO	6	·	-15	·	0
CCN1CCN(S(=O)(=O)c2ccc(Cl)c(C(=O)N(C)C3CCCCC3)c2)CC1	26*	-2	-134	1	-227
Cc1cccc(N2CCN(C(=O)c3ccc4nc[nH]c4c3)CC2)c1C	-27	42	-11	-4	4
COc1ccc2c3c([nH]c2c1)[C@H](CO)NCC31CCN(C(=O)Nc2ccc(F)cc2F)CC1	15	·	76*	·	·
C[C@@H]1CN([C@H](C)CO)C(=O)c2cc(NS(C)(=O)=O)ccc2O[C@@H](C)CCCCO[C@@H]1CN(C)C(=O)NC1CCCCC1	-1	·	3	·	-1
CCCCC(=O)NC(c1ccc(N(C)C)cc1)c1ccc2cccnc2c1O (configuration not stated)	57*	-23	-17	9	-3
C/C=C/c1ccc([C@H]2[C@@H](CO)N(C(C)=O)C23CN(C(=O)c2ccccc2)C3)cc1	·	·	-26	·	·
COc1ccc(CN(C)C[C@@H]2OCCCC[C@H](C)Oc3ccc(NS(=O)(=O)c4ccc(Cl)cc4)cc3C(=O)N([C@H](C)CO)C[C@@H]2C)cc1	8	-4[16.7 µM]	55*	·	1
COc1ccc(N2CCN(C(=O)c3csc4ccccc34)CC2)cc1	·	162*	·	6	·
COc1cc(NS(=O)(=O)c2ccc(OC)c(C)c2C)c(OC)cc1Cl	·	272*	·	-5	·
O=C(C[C@H]1CC[C@H]2NC[C@H](O)COC[C@@H]2O1)Nc1ccccc1	-1	3[16.7 µM]	-6	·	0
C[C@H]1CCCCO[C@H](CN(C)Cc2ccc(C(F)(F)F)cc2)[C@@H](C)CN([C@@H](C)CO)C(=O)c2cc(N(C)C)ccc2O1	33*	-15[16.7 µM]	19	·	6
Cc1noc(C)c1NC(=O)N(C)C[C@@H]1Oc2cc(C#CCC3CCCC3)ccc2S(=O)(=O)N([C@H](C)CO)C[C@@H]1C	20	-14[16.7 µM]	99*	·	3
C[C@H](CO)N1C[C@H](C)[C@H](CN(C)Cc2ccc(Oc3ccccc3)cc2)Oc2ccc(N(C)C)cc2CC1=O	27*	-6[16.7 µM]	-9	·	-1
CC(=O)N1CCN(C(C)=O)c2ccccc21	36*	5	4	-1	1
C[C@@H]1CN([C@@H](C)CO)S(=O)(=O)c2ccc(Br)cc2O[C@H]1CN(C)CC1CCOCC1	·	-6[16.7 µM]	·	·	·
CC(C)NC(=O)N1CC2(C1)[C@H](c1ccccc1)[C@H](CO)N2C(=O)C1CCC1	-2	·	8	·	-4
O=C(c1cccnc1)N1CC(=O)N2[C@H](C1)[C@@H](c1ccc(/C=C/c3ccccc3)cc1)[C@@H]2CO	9	·	-2	·	-1
COc1ccccc1C#Cc1ccc2c(c1)O[C@@H](CN(C)C)[C@@H](C)CN([C@@H](C)CO)S2(=O)=O	10	·	23	·	48*
CS(=O)(=O)N(CC(=O)NCc1ccc2c(c1)OCO2)c1ccc(Cl)cc1	·	-3	·	0	·
SMILES	AF4-AF9 inh	miR122 inh	RAD52 anneal inh	NSD2 HMT inh	Casp6 inh
O=C(CC1CC1)N1[C@H](CO)[C@@H](c2ccccc2)C12CN(Cc1ccccc1F)C2	2	·	-4	·	-1
CCOc1cc(C)c(Cl)cc1S(=O)(=O)NCc1ccco1	·	116*	·	3	·
COc1ccccc1C#Cc1ccc([C@@H]2[C@@H](CO)N3CCCCN(C(=O)C4CCCC4)C[C@H]23)cc1	0	4[16.7 µM]	62*	·	0
Cn1c(SCC(=O)OCc2ccccc2)nnc1-c1ccco1	·	-6	·	0	·
O=C1C=CC2=C3c4cc(O)c(O)cc4CC3(O)COC2=C1O (configuration not stated)	2	2	-3	·	85*
CCC(=O)Nc1ccc2c(c1)C(=O)N(C)[C@H]1CC[C@@H](CC(=O)NC3CCCC3)O[C@@H]1CO2	1	-2[16.7 µM]	-2	·	1
COc1ccc2c3c(n(C)c2c1)[C@H](CO)NCC31CN(Cc2cc(-c3ccccc3)on2)C1	40*	·	80*	·	·
COc1ccc(O)c(CN2CCN(C/C=C/c3ccccc3)CC2)c1	·	-6	·	19	·
O=C(O)c1c[nH]c2c([N+](=O)[O-])cccc2c1=O	-1	-3	-9	2	36*
Oc1ccc(Br)cc1C=Nc1ccc(Cl)cc1	-2	·	-7	-2	-4
C(/C=C/c1ccccc1)=N/N1CCN(c2ccccc2)CC1	·	-5	·	3	·
CCCNC(=O)[C@@H]1[C@@H](CO)[C@@H]2Cn3c(ccc(-c4cccnc4)c3=O)[C@@H]2N1Cc1cocn1	-1	·	-3	·	1
O=C(Nc1ccc(F)cc1)N[C@H]1CC[C@@H](CCNS(=O)(=O)c2cccc(Cl)c2)O[C@@H]1CO	3	·	-5	·	-4
CN(C)CCCN1c2ccccc2CCc2ccccc21	4	-15	-8	·	0
Oc1cccc(/C=N/Nc2ncnc3c2ncn3Cc2ccccc2)c1	·	-3	·	1	·
Cc1cccn2c(=O)c3cc(C(=O)NCc4ccccc4)c(=N)n(CCCN4CCOCC4)c3nc12	6	-3	32	·	-4
Cc1cc2c(NC(=O)Nc3ccc(F)cc3)cccc2nn1	·	-2	1	1	68*
Cc1ccc(-c2ccc3c(c2)O[C@@H](CN(C)C(=O)C2CCCCC2)[C@@H](C)CN([C@H](C)CO)S3(=O)=O)cc1	·	13[16.7 µM]	·	·	·
O=C(C[C@@H]1C=C[C@H](NC(=O)C2CC2)[C@H](CO)O1)Nc1nccs1	1	·	4	·	83*
Fc1ccc(CN2[C@@H]3CNC[C@H]2C3c2ccc(-c3ccncc3)cc2)cc1 (some centres not stated)	7	·	5	·	-47
CN(C)CCCNC(=O)C[C@@H]1CC[C@H]2[C@@H](COc3ccc(NS(C)(=O)=O)cc3C(=O)N2C)O1	-2	-28[16.7 µM]	-4	·	·
COc1ccc(CC(=O)Nc2nncs2)cc1OC	0	-7	-16	·	0
CCCC(=O)Nc1ccc2c(c1)C(=O)N(C)[C@H]1CC[C@@H](CC(=O)NCCCN(C)C)O[C@H]1CO2	2	-3[16.7 µM]	2	·	-60
